# Only some compounds are listed: those with a hit (about 4.6% of all), similar ones and a draw of the others.
# Tau fluor cs: Counterscreen qHTS for Inhibitors of Tau Fibril Formation, Fluorescence Polarization | tau K18 P301L Alexa594 fluorescence, heparin fibrillization | Potency, µM (highest dose often 57.7 µM), for inactives: top-dose activity change, negative = decrease | 280,000 compounds, 0.93% hits | AID 1463, 2008; also: potency is read from the fitted curve at half-maximal effect; nearly all actives have a fitted effect of over 55% in size
#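 Human tau K18 P301L (15 uM unlabeled, 0.24 uM Alexa 594-labeled) in 100 mM sodium acetate pH 7 with 20 uM heparin, 6 hr at 37 C. ThT 30 uM added, 1 hr ambient; Alexa 594 FP and total fluorescence read at 555/632 nm.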
# TRb SRC2 PPI: qHTS for Inhibitors of the Interaction of Thyroid Hormone Receptor and Steroid Receptor Coregulator 2 | Thyroid hormone receptor beta (Homo sapiens), P10828 | TRbeta-SRC2 peptide binding, fluorescence polarization; receptor liganded with 1 µM T3 | 280,000 compounds, 0.065% hits | AID 1469, 2008 | Potency, µM (series often up to 106 µM), without a hit: top-dose activity change, negative = inhibition, usual class: inhibitors;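 also: potency is read from the fitted curve at half-maximal effect; plate controls were bound peptide for no effect and peptide without receptor for full effect; nearly all actives have a fitted effect of over 50% in size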
# Target sequence (P10828 whole entry, looked up): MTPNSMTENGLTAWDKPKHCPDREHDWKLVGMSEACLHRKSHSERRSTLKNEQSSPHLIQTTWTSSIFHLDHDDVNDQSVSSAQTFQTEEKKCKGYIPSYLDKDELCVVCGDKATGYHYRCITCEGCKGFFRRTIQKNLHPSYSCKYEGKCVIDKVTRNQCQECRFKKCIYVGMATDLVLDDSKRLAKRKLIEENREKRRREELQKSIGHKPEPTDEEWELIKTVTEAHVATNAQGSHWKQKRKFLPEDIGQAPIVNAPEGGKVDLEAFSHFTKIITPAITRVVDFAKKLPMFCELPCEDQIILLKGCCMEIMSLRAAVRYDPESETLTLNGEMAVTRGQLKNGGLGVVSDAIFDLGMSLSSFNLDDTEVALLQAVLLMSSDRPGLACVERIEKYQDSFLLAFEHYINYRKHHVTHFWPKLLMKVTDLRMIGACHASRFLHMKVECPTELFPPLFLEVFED
#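 TRb LBD 0.6 uM + Texas Red SRC2 peptide 20 nM, 1 uM T3, Tris buffer w/ 5% DMSO; compound pinned, 5 h RT; FP read ex 555/em 632; normalized to unbound and bound controls.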
# Tau ThT inhib: qHTS for Inhibitors of Tau Fibril Formation, Thioflavin T Binding; recombinant tau K18 P301L (four-repeat tau fragment), heparin-induced fibrillization, ThT fluorescence; 270,000 compounds, 2.1% hits; Microtubule-associated protein tau (Homo sapiens), P10636; Potency, µM (series often up to 57.4 µM), for inactives: at the top dose activity, negative = inhibition, most hits filed as inhibitors; also: potency is read from the fitted curve at half-maximal effect; nearly all actives have a fitted effect of over 55% in size
# Target sequence (P10636 561-689 P618L limits assumed): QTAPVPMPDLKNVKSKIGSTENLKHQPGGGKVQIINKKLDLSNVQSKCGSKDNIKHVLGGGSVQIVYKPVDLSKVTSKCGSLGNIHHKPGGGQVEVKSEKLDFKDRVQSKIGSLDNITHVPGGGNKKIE
#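 In this qHTS, human K18 P301L tau is incubated with compound and heparin for 6 hr at 37 C, and Thioflavin T fluorescence then reports fibril load.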
# TR SRC2 fluor cs: Total Fluorescence Counterscreen for Inhibitors of the Interaction of Thyroid Hormone Receptor and Steroid Receptor Coregulator 2. 280,000 compounds, 0.29% hits. AID 1479, 2009. Potency, µM (titrated, usually from 106 µM), without a hit: top-dose fluorescence change, negative = quenching. TRb/SRC2 Texas Red total fluorescence interference; active = well fitted curve in either direction with a large enough effect; inconclusive = small, poorly fitted or top-dose-only effect; also: potency is read from the fitted curve at half-maximal effect
#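 Human TRb ligand-binding domain at 0.6 uM with 20 nM Texas Red SRC2 peptide in Tris buffer containing 1 uM T3 and 5% DMSO, incubated with compound 5 h at ambient temperature. Total fluorescence (555/632 nm) calculated as parallel + 2 × perpendicular.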
# PNC inhibitor: High Content Assay for Compounds that inhibit the Assembly of the Perinucleolar Compartment | AID 2417, 2010 | PC3M PTB-GFP, PNC prevalence imaging, 16 h; stronger effect = lower value | activity change (PNC), negative = inhibition, % at 10 µM | 140,000 compounds, 3.1% hits;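 active = readout at or below -70, meaning at least 70% loss of cells showing the perinucleolar compartment, a nuclear body marking cancer cells; inconclusive = readout between -30 and a set limit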;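 also: plate controls were DMSO wells for no effect and camptothecin positive control wells for full effect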
#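 Read-out is percentage of cells bearing a perinucleolar compartment, from automated 20x imaging of fixed, Hoechst-stained PC3M PTB-GFP cells. Cells were seeded 4 h, then exposed 16 h to compound (23 nl of library stock) in duplicate plates.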
# Tau FP inhib: qHTS for Inhibitors of Tau Fibril Formation, Fluorescence Polarization | 280,000 compounds, 0.39% hits | AID 1468, 2008 | Potency, µM (titrated, usually from 57.7 µM), for the others: top-dose activity, negative = inhibition, usual class: inhibitors | K18 P301L tau heparin fibrillization, Alexa594 FP, 6 h; also: potency is read from the fitted curve at half-maximal effect; nearly all actives have a fitted effect of over 55% in size
#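 Read-out: fluorescence polarization of Alexa 594-labeled tau (0.24 uM), 555 nm excitation, 632 nm emission. Mixtures held 15 uM unlabeled K18 P301L, compound and 20 uM heparin, pH 7 acetate buffer, incubated 6 hr at 37 C.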
# An asterisk follows results filed as active; ? = inconclusive; nt = no result shown; [ ] = another dose, or the depositor's remark. Unless noted, calls follow the shape of the dose curve; as a rule, active = well fitted curve in the direction sought with a large enough effect; inconclusive = small, poorly fitted or top-dose-only effect, or another doubt; inactive = no such curve, though single readings can be large; an effect the other way counts as inactive or inconclusive. Unless noted, % is scaled to controls: 0 for no effect and ±100 for the full control effect.
SMILES,Tau fluor cs,TRb SRC2 PPI,Tau ThT inhib,TR SRC2 fluor cs,PNC inhibitor,Tau FP inhib
Clc1ccc2[nH]c3c(c2c1)CCc1cn[nH]c1-3,8.9µM*[quencher],2%,?,-2%,-3,-13%
CN1C2CCC1/C(=C\c1ccccc1)C(=O)/C2=C\c1ccccc1,-25%,7%,16µM*,-3%,31,?
CCN1CCN(CCCNC(=O)Cn2c(-c3cccs3)cc3cc(F)ccc32)CC1,-6%,?,-4%,141µM*[quencher],nt,-2%
O=C(O)c1ccc(N/N=C/c2ccc(-c3cccc(Cl)c3)o2)cc1,20µM*[quencher],-6%,nt,-8%,nt,3%
COc1ccc(C(=O)Nc2ccc3nc4c(c(Nc5ccccc5OC)c3c2)CCCC4)c(OC)c1,?,-10%,18µM*,-2%,nt,-7%
C/C(=N\NC(=O)c1cc2ccccc2cc1O)c1cc2ccccc2o1,?,?,3.5µM*,40µM*[quencher],nt,6%
CCOc1ccccc1-n1c(SCC(N)=O)nc2ccccc2c1=O,-2%,-4%,-4%,-1%,-106*,0%
N=C1CCC(=N)c2c1c(O)c1ccccc1c2O,?,32µM*,13µM*,45µM*[fluorescent],nt,25µM*
Cc1cc(C)c(C#N)c(Nc2ccccc2)n1,-2%,3%,-2%,-4%,-29,0%
CCOC(=O)Cc1nn(Cc2nc(-c3ccc(C#N)cc3)cs2)c(=O)c2ccccc12,-20%,1%,-12%,1%,nt,1%
CN(C)c1ccc(N=Nc2ccccc2C(=O)OCC(=O)N(C)c2ccccc2)cc1,4%,-16%,1.6µM*,2%,?,?
Cc1ccn2cc(-c3ccc(C)c(NS(=O)(=O)c4ccc(Cl)cc4)c3)nc2c1,?,-3%,-5%,-1%,nt,-11%
Cc1ccc(C)c(N=Cc2ccc(-c3ccc([N+](=O)[O-])cc3)o2)c1,?,5%,-18%,-1%,nt,14%
O=C(CCCCCn1c(SCc2ccncc2)nc2ccccc2c1=O)NCc1ccco1,0%,-5%,-15%,-5%,-100*,0%
C/C(=N\NC(=O)c1c(Br)c(C)nn1C)c1cccc(NC(=O)c2ccccc2C)c1,-9%,-3%,?,1%,?,10%
CCC(Sc1nncn2c1cc1sccc12)C(=O)Nc1cccc(OC)c1 (stereo not given),-27%,1%,?,-1%,nt,-13%
O=C(CNCCO)Nc1ccc(F)c(Cl)c1,13%,0%,12%,-6%,nt,1%
CN(Cc1ccccc1)Cc1nc2c([nH]1)c(=O)n(C)c(=O)n2C,6%,-3%,2%,-7%,-100*,8%
CC1CCCN(C(=S)Nc2ccc(Nc3ccccc3)cc2)C1 (stereo not given),13µM*[quencher],-3%,?,-6%,nt,?
COc1ccccc1N1CCN(C(=O)CSc2ncnc3scc(-c4ccccc4)c23)CC1,-6%,1%,?,0%,22,?
Cc1occc1C(=O)NNC(=O)c1nn(C)c(=O)c2ccccc12,0%,-10%,-3%,-1%,nt,?
CCC(=O)Nc1nc2ccc(S(C)(=O)=O)cc2s1,7%,-8%,3%,-6%,-100*,5%
CCCC(=O)NCCc1cc2ccc(OC)cc2[nH]c1=O,-6%,-3%,-12%,-3%,-7,-4%
Cc1ccc(S(=O)(=O)NC2OC(=O)C(Cl)=C2Cl)cc1 (stereo not given),-19%,-15%,28µM*,-4%,?,?
COc1ccc(C(=O)CC2OC(=O)c3c2ccc(OC)c3OC)cc1 (stereo not given),-10%,3%,-13%,-1%,-4,-7%
SMILES,Tau fluor cs,TRb SRC2 PPI,Tau ThT inhib,TR SRC2 fluor cs,PNC inhibitor,Tau FP inhib
Cc1cccc(NCCC#N)c1,10%,-2%,12%,-2%,-134*,5%
Cc1csc(NC(=O)c2sc3nc(-c4cccs4)ccc3c2N)n1,?,-19%,7.9µM*,-5%,?,13%
O=C1C(=O)N(Cc2ccc(Cl)c(Cl)c2)c2ccccc21,-27%,0%,14µM*,-1%,nt,-4%
COc1cc(C(=O)NCc2nnc(SCC(=O)Nc3ccc4c(c3)OCO4)o2)cc(OC)c1OC,-4%,-2%,-3%,1%,nt,-5%
O=C(COC(=O)c1ccc(O)cc1)Nc1cccc(S(=O)(=O)NC2=NCCCCC2)c1,-18%,3%,-9%,3%,nt,-11%
C[C@H](O)CC1=C[C@H](O)[C@@H](C)OC1=O,-1%,-3%,-7%,-1%,nt,-8%
CC(C)CCNC(=O)c1ccc2c(SCC(=O)O)c3c(nc2c1)CCCC3,-8%,-10%,?,-1%,3,11%
COc1ccc(NCc2nnc(SCC(=O)NCc3ccccc3)n2-c2ccccc2OC)cc1,-14%,12%,-16%,1%,-106*,-1%
COc1ccc(S(=O)(=O)N(CC(=O)Nc2ccc(C)cc2)c2ccc(C)cc2)cc1OC,-15%,-2%,13%,0%,nt,-13%
Cc1nc(NC(=O)c2ccccc2)sc1-c1csc(NCc2ccccc2)n1,13µM*[quencher],-4%,?,-6%,?,?
CCOc1cc(/C=C2\CCC/C(=C\c3cc(Cl)c(O)c(OCC)c3)C2=O)cc(Cl)c1O,?,-8%,8.9µM*,-2%,28,?
C=CCc1ccc(OCCCCCN2CCOCC2)c(OC)c1,-20%,-2%,-11%,2%,?,-1%
CC(C)C(=O)c1cn(CC(=O)NCc2ccco2)c2ccccc12,1%,-3%,0%,0%,-100*,0%
Cc1oc2c(cc(NS(=O)(=O)c3ccc(C(C)C)cc3)c3ccccc32)c1C(=O)O,-14%,0%,?,-22%,nt,6%
COc1ccc(N=C2O/C(=C/c3sc(=S)n(CC4CCCO4)c3O)N=C2C#N)cc1 (stereo not given),13µM*[quencher],10%,10µM*,5%,nt,-12%
OCc1ccccc1N=c1ssnc1Cl,?,-5%,35µM*,2%,-4,?
CC(C)c1ccc2c(c1)[C@H]1OCC[C@H]1[C@@H](c1cccs1)N2,6%,-6%,4%,-3%,-109*,4%
O=C1c2cccc3cc([N+](=O)[O-])cc(c23)C(=O)N1c1ccccc1O,-18%,2%,-13%,-3%,nt,8%
COc1ccccc1NC(=S)N(Cc1ccco1)Cc1cc2cc(C)cc(C)c2[nH]c1=O,-8%,-16%,6%,-2%,23,-5%
CC1C=CCC2C(=O)N(c3ccccc3OC(=O)c3ccco3)C(=O)C12 (stereo not given),9%,0%,7%,-2%,nt,6%
